# Measurements: PMC5540273 (PLoS ONE, 2017)
# How the values were obtained:
# Settings in all cases: concentration: 1 μM, replicates: in singlicate; n = 1
# [1] = test system: MYLK4
# [2] = test system: MYLK
# [3] = test system: MYO3A
# [4] = test system: MYO3B
# [5] = test system: T1, NDR1
# T1 construct: gene STK38
# [6] = test system: NDR2
# [7] = test system: NEK10
# [8] = test system: NEK11
# [9] = test system: NEK1
# [10] = test system: NEK2
# [11] = test system: NEK3
# [12] = test system: NEK4
# [13] = test system: NEK5
# [14] = test system: NEK6
# [15] = test system: NEK7
# [16] = test system: NEK9
# [17] = test system: T2, NIK
# T2 construct: gene MAP3K14
# [18] = test system: T3, NIM1
# T3 construct: gene MGC42105
# [19] = test system: NLK
# [20] = test system: T4, OSR1
# T4 construct: gene OXSR1
# 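Also: KINOMEscan kinase panel screen.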
Compound,%Inh [1] [%],%Inh [2] [%],%Inh [3] [%],%Inh [4] [%],%Inh [5] [%],%Inh [6] [%],%Inh [7] [%],%Inh [8] [%],%Inh [9] [%],%Inh [10] [%],%Inh [11] [%],%Inh [12] [%],%Inh [13] [%],%Inh [14] [%],%Inh [15] [%],%Inh [16] [%],%Inh [17] [%],%Inh [18] [%],%Inh [19] [%],%Inh [20] [%]
Cn1ccc2ncnc(Nc3ccc(Oc4cccc(Cl)c4)c(Cl)c3)c21,3,0,0,3,22,11,2,0,0,0,26,11,0,25,4,17,0,0,0,15
O=c1cc(N2CCOCC2)nc2n(Cc3cccc(Cl)c3)ccn12 [GSK2296823],0,61,0,0,8,0,0,0,0,10,3,16,2,0,2,3,13,0,0,7
O=C(Nc1ccccc1F)NC1CCN(c2ccnc(Nc3ccc(F)cc3)n2)C1 (stereo not drawn) [GSK1379722],0,0,2,0,12,0,22,2,0,0,4,9,12,0,0,0,14,15,17,0
COC(=O)c1c(-c2ccccc2)c2cc(Cl)ccc2c(=O)n1Cc1ccc(S(C)(=O)=O)cc1,5,34,0,0,0,0,13,0,0,83,4,0,0,2,0,0,0,0,0,0
COC(=O)c1cccc(NC(=O)NCCNc2ccnc(Nc3ccc(F)cc3)n2)c1 [GSK1379883],6,11,31,0,0,27,8,10,0,0,0,0,17,0,0,11,9,0,0,4
Oc1ccc2ncnc(Nc3ccc(OCc4ccccc4)cc3)c2c1 [GI262866],3,0,0,0,0,0,0,0,0,0,0,0,7,0,1,10,8,7,7,0
O=C(Nc1ccccc1)Nc1ccc(Oc2ccc3nccn3n2)cc1,0,11,0,0,16,0,0,0,0,0,8,0,20,0,0,0,0,0,2,0
Fc1cccc(COc2ccc(Nc3ncnc4sc(-c5ccc[nH]5)cc34)cc2Cl)c1 [GW707818],13,13,17,0,23,17,4,24,0,15,1,0,31,0,0,17,0,14,23,0
CCC(CC)(CC)n1cnc2c(N)ncnc21 [SKF-97620],0,0,0,35,42,16,65,0,0,0,23,0,0,0,0,0,0,28,17,19
